Activity calls are given as the source filed them.
Key:
[1] = test system: Human papillomavirus type 1a protein E7 (residues 44-93); assay: small molecules binding HPV E7 44-93 – biochemical, small-molecule microarray, residues 44-93, 635 nm fluorescence, primary screen (AID 1108); conditions: fluorescence 635 nm, higher = more signal;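 further: E7 fragment applied at 1 µg/mL in TBST for 1 h at 4 C; score combines spot fluorescence with its signal to noise ratio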
[2] = hepatitis C replication reporter changes, two-sided – Huh7 cells, luciferase reporter, HCV replication inhibitor project, primary screen (AID 1109); conditions: Huh7 HCV replicon luciferase reporter, 48 h; higher = more signal;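 further: huh7 hepatoma cells harbouring a luciferase neomycin HCV replicon reporter; luciferase luminescence as measure of HCV replicon replication; test concentration not given here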
[3] = target: Left-right determination factor 2 (Homo sapiens) (UniProt O00292); assay: small molecules binding LEFTY2 protein – biochemical, small-molecule microarray, 635 nm fluorescence scan, primary screen (AID 1110); conditions: higher = more signal
[4] = target: Calmodulin-1 (Homo sapiens) (UniProt P0DP23); assay: small molecules binding calmodulin-1 with EGTA – biochemical, small-molecule microarray, Cy5-labelled CALM1, profiling panel (AID 1111); conditions: Cy5-CALM1 binding fluorescence, higher = more signal;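 further: labelled calmodulin applied in Tris saline Tween buffer holding calcium plus EGTA and DTT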
[5] = target: Calmodulin-1 (Homo sapiens) (UniProt P0DP23); assay: small molecules binding Ca-loaded calmodulin-1 – biochemical, small-molecule microarray, Cy5-labelled CALM1, plus calcium, artefact control for SMM control-protein annotation, profiling panel (AID 1112); conditions: Cy5-CALM1 binding fluorescence, higher = more signal;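 further: score merges spot fluorescence with signal to noise from triplicate slides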
[6] = probe aWnt5a binding to arrayed compounds – biochemical, biotinylated probe, 635/667 nm fluorescence, primary screen (AID 1113); conditions: small-molecule microarray, higher = more signal;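 further: score merges 667 nm fluorescence intensity with signal-to-noise per printed feature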
[7] = probe aShh binding to arrayed compounds – biochemical, biotinylated probe, 635/667 nm fluorescence, primary screen (AID 1114); conditions: small-molecule microarray, higher = more signal;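 further: probe is biotin-labelled aShh protein from a stem cell growth factor screen; measures binding of labelled protein to compounds printed on the slide; score merges feature fluorescence at 667 nm with signal-to-noise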
[8] = probe aNog binding to arrayed compounds – biochemical, biotinylated probe, 635/667 nm fluorescence, primary screen (AID 1115); conditions: small-molecule microarray, higher = more signal;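 further: probe is biotinylated aNog protein used at 0.15 µg/mL for 1 h at 4 C; z-score combines 667 nm fluorescence of each spot with its signal to noise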
[9] = target: Torsin-1A-interacting protein 1 (Homo sapiens) (UniProt Q5JTV8); assay: compound microarray binding of lysate hLAP1 – cell lysate, small-molecule microarray, COS7 lysate, 635/667 nm fluorescence, primary screen (AID 1116); conditions: 635 nm fluorescence, higher = more signal
[10] = target: Alpha-bungarotoxin (Bungarus multicinctus) (UniProt P60615); assay: compounds binding labelled alpha-BTX control protein – biochemical, small-molecule microarray, Alexa647 label, 635/667 nm fluorescence, artefact control for SMM control protein annotation, profiling panel (AID 1117); conditions: alpha-BTX-A647 binding fluorescence, higher = more signal
[11] = target: Albumin (Bos taurus) (UniProt P02769); assay: compounds binding labelled BSA control protein – biochemical, small-molecule microarray, Alexa647 label, 635/667 nm fluorescence, artefact control for SMM control protein annotation, profiling panel (AID 1118); conditions: BSA-A647 binding, fluorescence 635 nm, higher = more signal;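 further: score merges 667 nm emission intensity and signal-to-noise per printed compound spot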
[12] = probe aXIP binding to arrayed compounds – biochemical, NeuroSMM set, 635/667 nm fluorescence, primary screen (AID 1119); conditions: small-molecule microarray, higher = more signal, called active from +8 up or from −8 down;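 further: probe is the protein aXip251-270 applied at 1 µg/mL to compound-printed slides; binding of probe to printed compounds measured as 667 nm fluorescence plus signal to noise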
[13] = probe aNOTCH3 binding on compound microarray – biochemical, small-molecule microarray, 635/667 nm fluorescence, primary screen (AID 1120); conditions: higher = more signal;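 further: probe is a biotin-tagged antibody raised against NOTCH3 rather than NOTCH3 protein; score merges spot fluorescence near 667 nm with spot signal to noise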
[14] = probe aNOTCH2 binding on compound microarray – biochemical, small-molecule microarray, 635/667 nm fluorescence, primary screen (AID 1121); conditions: higher = more signal;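 further: score merges feature fluorescence read at 667 nm with its signal to noise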
[15] = target: Carbonic anhydrase 2 (Homo sapiens) (UniProt P00918); assay: compounds binding carbonic anhydrase 2 – biochemical, small-molecule microarray, Alexa647-labelled CAII, profiling panel (AID 1122); conditions: CAII-A647 binding fluorescence, higher = more signal
[16] = COS7 lysate on small-molecule microarray, probe aHis, 635 nm (AID 1123); conditions: COS7 cell lysate, fluorescence, higher = more signal;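 further: z-score combines 667nm fluorescence intensity with signal-to-noise per printed compound spot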
[17] = probe aLAP1 signal on lysate-treated microarray – cell lysate, small-molecule microarray, COS7 lysate, primary screen (AID 1124); conditions: probe aLAP1, fluorescence, higher = more signal;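 further: lysate comes from COS7 cells expressing LAP1 and is applied at 0.3 µg/mL; score merges spot fluorescence near 667 nm with signal-to-noise over triplicate slides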
[18] = test system: Sam68 (KHDRBS1); assay: compounds binding KHDRBS1 protein – biochemical, small-molecule microarray, 635 nm fluorescence, primary screen (AID 1125); conditions: higher = more signal;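 further: score merges 667 nm channel intensity with signal to noise over triplicate slides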
[19] = test system: Chordin-like protein 2 (CHRDL2); assay: compounds binding chordin-like 2 – biochemical, small-molecule microarray, 635 nm fluorescence, primary screen (AID 1126); conditions: fluorescence 635 nm, higher = more signal;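 further: printed compound slides probed with Chrdl2 protein at 4 µg/mL for 1 h at 4 C; score merges 667 nm emission intensity with signal to noise over three replicate slides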
[20] = target: Concanavalin-A (Canavalia ensiformis) (UniProt P02866); assay: compounds binding concanavalin A lectin – biochemical, small-molecule microarray, Alexa647 label, 635 nm, artefact control for SMM control protein annotation, primary screen (AID 1127); conditions: ConA-A647 binding fluorescence, higher = more signal;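 further: z combines 667 nm emission intensity with signal-to-noise across three replicate slides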
Concanavalin-A (Canavalia ensiformis), sequence (P02866 whole entry, looked up): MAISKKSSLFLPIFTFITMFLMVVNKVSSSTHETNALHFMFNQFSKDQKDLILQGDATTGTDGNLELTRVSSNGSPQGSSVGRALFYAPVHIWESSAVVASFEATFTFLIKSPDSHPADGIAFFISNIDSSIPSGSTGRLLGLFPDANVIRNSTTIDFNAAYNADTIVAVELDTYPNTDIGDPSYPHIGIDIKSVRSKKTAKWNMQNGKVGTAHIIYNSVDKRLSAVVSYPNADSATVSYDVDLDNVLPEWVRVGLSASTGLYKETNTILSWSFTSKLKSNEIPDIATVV

Albumin (Bos taurus), sequence (P02769 whole entry, looked up): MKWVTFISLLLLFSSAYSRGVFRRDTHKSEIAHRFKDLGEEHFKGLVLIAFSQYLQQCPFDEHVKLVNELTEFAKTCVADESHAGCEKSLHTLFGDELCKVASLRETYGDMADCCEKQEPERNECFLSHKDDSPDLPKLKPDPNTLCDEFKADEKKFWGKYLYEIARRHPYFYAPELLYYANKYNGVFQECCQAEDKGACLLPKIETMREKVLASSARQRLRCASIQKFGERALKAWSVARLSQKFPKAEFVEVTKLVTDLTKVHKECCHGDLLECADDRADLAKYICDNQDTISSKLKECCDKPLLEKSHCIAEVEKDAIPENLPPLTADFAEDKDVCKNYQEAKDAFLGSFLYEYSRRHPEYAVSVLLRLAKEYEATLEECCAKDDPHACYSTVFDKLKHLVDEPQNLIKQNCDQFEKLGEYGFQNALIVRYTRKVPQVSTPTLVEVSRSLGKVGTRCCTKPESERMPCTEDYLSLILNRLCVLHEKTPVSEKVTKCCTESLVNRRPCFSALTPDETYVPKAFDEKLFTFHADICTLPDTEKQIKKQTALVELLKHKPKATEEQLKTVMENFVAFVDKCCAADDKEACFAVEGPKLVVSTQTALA
Left-right determination factor 2 (Homo sapiens), sequence (O00292 whole entry, looked up): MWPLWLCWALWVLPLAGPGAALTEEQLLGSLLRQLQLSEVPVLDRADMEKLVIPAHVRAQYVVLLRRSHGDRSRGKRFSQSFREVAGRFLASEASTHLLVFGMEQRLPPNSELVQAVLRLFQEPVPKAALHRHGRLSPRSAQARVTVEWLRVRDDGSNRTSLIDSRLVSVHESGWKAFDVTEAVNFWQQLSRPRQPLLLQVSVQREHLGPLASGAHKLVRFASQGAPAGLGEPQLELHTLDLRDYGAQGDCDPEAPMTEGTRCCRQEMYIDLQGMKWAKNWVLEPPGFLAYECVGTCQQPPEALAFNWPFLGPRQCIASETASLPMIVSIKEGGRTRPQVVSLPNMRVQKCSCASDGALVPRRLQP
Alpha-bungarotoxin (Bungarus multicinctus), sequence (P60615 whole entry, looked up): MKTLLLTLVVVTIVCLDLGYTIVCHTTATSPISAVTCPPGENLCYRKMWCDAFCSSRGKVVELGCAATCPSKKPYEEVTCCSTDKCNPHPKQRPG
Torsin-1A-interacting protein 1 (Homo sapiens), sequence (Q5JTV8 whole entry, looked up): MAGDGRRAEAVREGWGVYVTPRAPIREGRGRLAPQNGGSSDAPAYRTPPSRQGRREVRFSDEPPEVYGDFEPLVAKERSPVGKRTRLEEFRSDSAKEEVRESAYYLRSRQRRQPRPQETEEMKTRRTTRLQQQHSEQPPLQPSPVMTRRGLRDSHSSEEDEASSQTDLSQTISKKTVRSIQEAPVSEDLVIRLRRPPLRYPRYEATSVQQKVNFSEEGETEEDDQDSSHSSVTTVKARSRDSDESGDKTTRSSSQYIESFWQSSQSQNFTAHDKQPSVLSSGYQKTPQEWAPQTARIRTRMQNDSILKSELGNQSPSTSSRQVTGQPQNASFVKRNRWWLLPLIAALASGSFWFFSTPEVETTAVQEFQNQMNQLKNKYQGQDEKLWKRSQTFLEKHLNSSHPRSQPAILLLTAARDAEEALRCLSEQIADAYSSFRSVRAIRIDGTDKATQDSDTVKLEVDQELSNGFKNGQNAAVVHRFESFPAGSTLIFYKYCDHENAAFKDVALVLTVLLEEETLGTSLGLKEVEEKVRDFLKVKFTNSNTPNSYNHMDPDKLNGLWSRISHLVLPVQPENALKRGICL

Row | Structure (SMILES) | composite z-score [1] | z-score [2] | composite z-score [3] | composite z-score [4] | composite z-score [5] | composite z-score [6] | composite z-score [7] | composite z-score [8] | composite z-score [9] | composite z-score [10] | composite z-score [11] | composite Z-score [12] | composite z-score [13] | composite z-score [14] | composite z-score [15] | composite z-score [16] | composite z-score [17] | composite z-score [18] | composite z-score [19] | composite z-score [20]
1 | CC(=O)O[C@H]1C2=C(C(=O)[C@@H]3O[C@@H]31)[C@H]1C(C)O[C@@H]2[C@@]23C(=O)[C@@H]4O[C@@H]4[C@@H](O)C2=CO[C@H](C)[C@@H]13 (stereo not given in full) | -0.667 | -2.66 | 0.552 | -1.17 | -0.891 | -0.101 | -0.13 | -0.18 | -0.25 | -0.858 | 0.922 | 0.112 (inactive) | 0.0026 | -0.0937 | -0.0716 | -0.519 | -0.283 | -0.113 | 0.249 | -0.629
2 | COC(=O)[C@@]1(Cc2ccccc2)[C@H]2c3cc(C(=O)N4CCCC4)n(Cc4ccccn4)c3C[C@H]2CN1C(=O)c1ccccc1 | 1.5 | -1.24 | 0.0043 | 1.45 | 0.053 | 0.752 | 0.894 | 2.25 | 2.42 | 0.914 | 0.939 | 0.193 (inactive) | 0.697 | 0.284 | 0.834 | 3.44 | 0.596 | 1.29 | 0.331 | 1.04
3 | COC(=O)[C@H](C)NC(=O)CCC1CC(OC(=O)NCc2cccc3ccccc23)CC2(CCCC(COC(=O)NCC3CCCCC3)O2)O1 (stereo not given in full) | 1.32 | -0.411 | 0.776 | 0.708 | -0.798 | -0.174 | -0.0035 | -0.501 | 0.587 | 0.585 | -0.409 | -0.551 (inactive) | 0.175 | -0.0984 | 0.612 | 1.61 | 0.486 | 1.29 | 0.62 | 1.12
4 | COc1ccc(-c2ccc3c(n2)CCCN3CC(O)CN2CCCc3nc(C)c(C)cc32)cc1 (stereo not given) | 1.02 | -0.578 | 0.728 | 0.0025 | -0.636 | 0.459 | 0.699 | 0.667 | 0.833 | 2.05 | 0.683 | 2.43 (inactive) | 0.713 | -0.0017 | 0.741 | 0.975 | 0.677 | 1.2 | 1.18 | 1.09
5 | CCOC(=O)[C@H](CC(C)C)NC(=O)CCC1CC(OC(=O)NCc2cccc3ccccc23)CC2(CCCC(COC(=O)NCCN3CCOCC3)O2)O1 (stereo not given in full) | 1.26 | -0.814 | 0.444 | 0.144 | -0.854 | -0.176 | -0.0605 | -0.261 | 0.217 | 0.548 | 0.363 | 0.0928 (inactive) | -0.0014 | -0.19 | 0.306 | 0.934 | 0.324 | 1.3 | 0.915 | 0.793
6 | COC(=O)[C@H](C)NC(=O)[C@@H](C)CO | 1.25 | -0.431 | 0.5 | 0.601 | -0.369 | -0.0445 | -0.0035 | 0.243 | 0.924 | 0.855 | 0.802 | 0.292 (inactive) | -0.105 | -0.103 | 0.516 | 1.15 | 0.531 | 1.03 | 0.0899 | 0.907

— PubChem BioAssay
